VACV mCherry inh = qHTS for Stage-Specific Inhibitors of Vaccinia Orthopoxvirus: mCherry Reporter Primary qHTS | Vaccinia virus mCherry reporter infection, fluorescence | Potency, µM (series often up to 36.5 µM), inactives show at the highest dose activity change, negative = inhibition, actives largely listed as inhibitors | 310,000 tested, 0.63% active | AID 720579, 2013; calls by dose curve; tested in A549 cells; further: nearly all actives have a fitted effect of over 35% in size
AmpC detergent = qHTS Inhibitors of AmpC Beta-Lactamase (assay with detergent). AID 485294, 2010. P00811. 370,000 tested, 0.041% active. Potency, µM (series often up to 114 µM), for inactives: at the top dose activity change, negative = inhibition, usual class: inhibitors. AmpC hydrolysis of nitrocefin, absorbance 480 nm, 0.01% Triton;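 further: 0% = no-compound wells and -100% = no-enzyme wells; nearly all actives have a fitted effect of over 25% in size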
Target sequence (P00811 whole entry, looked up): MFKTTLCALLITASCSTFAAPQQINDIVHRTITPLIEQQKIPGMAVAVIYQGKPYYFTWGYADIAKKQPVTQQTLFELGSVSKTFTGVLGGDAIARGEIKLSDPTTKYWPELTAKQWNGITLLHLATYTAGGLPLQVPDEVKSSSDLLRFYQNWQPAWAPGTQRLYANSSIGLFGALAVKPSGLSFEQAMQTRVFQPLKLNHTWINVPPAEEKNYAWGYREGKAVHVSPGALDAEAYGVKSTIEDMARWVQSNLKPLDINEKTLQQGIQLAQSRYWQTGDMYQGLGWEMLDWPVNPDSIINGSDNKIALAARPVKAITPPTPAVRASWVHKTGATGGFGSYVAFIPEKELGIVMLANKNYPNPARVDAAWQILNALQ
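AmpC (5.3 nM in the dispensed reagent) in 20 mM phosphate pH 7.0 with 0.01% (detergent screen) or 0.0001% Triton X-100 was preincubated with compounds for 15 min at room temperature. Nitrocefin was then added from an 800 uM solution, and hydrolysis was followed at 480 nm.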
VACV Venus inh = qHTS for Stage-Specific Inhibitors of Vaccinia Orthopoxvirus: Venus Reporter Primary qHTS. Vaccinia virus Venus reporter expression, fluorescence. 330,000 tested, 0.46% active. Potency, µM (highest dose often 36.5 µM), for the others: at the highest dose activity change, negative = inhibition, hits mostly inhibitors; calls by dose curve; tested in A549 cells; further: nearly all actives have a fitted effect of over 30% in size
AmpC no deterg = qHTS Inhibitors of AmpC Beta-Lactamase (assay without detergent); P00811; AmpC nitrocefin hydrolysis, absorbance 480 nm, 0.0001% Triton; Potency, µM (top dose mostly 57.1 µM), inactives show top-dose activity change, negative = inhibition, hits mostly inhibitors; 330,000 tested, 0.52% active;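 further: plate controls were no compound for no effect and no enzyme for full effect; nearly all actives have a fitted effect of over 20% in size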
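20 mM phosphate pH 7.0 + 0.01% (detergent screen) or 0.0001% Triton X-100; 5.3 nM AmpC reagent; cpd preinc 15 min RT; nitrocefin (800 uM stock) to start; A480 q20 s × 4 min; Activity was normalised to no-enzyme and no-compound control wells.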
* = called active by the depositor; [ ] = another dose, or the depositor's remark. Only some compounds are listed: those with a hit (about 1.1% of all), similar ones and a draw of the others. Unless noted, the call rests on the fitted dose curve; in most records, active means well fitted curve in the direction sought with a large enough effect; inconclusive means small, poorly fitted or top-dose-only effect, or another doubt; inactive means no such curve, though single readings can be large; an effect the other way counts as inactive or inconclusive. Unless noted, on the % scale 0 is the no-effect control and ±100 the full control effect; potency means the concentration at half of the fitted maximal effect.

Results for C=CCc1c(C)nc(-c2ccccc2)nc1N/N=C(\C)c1ccccc1 ?
VACV mCherry inh: -11%; AmpC detergent: inconclusive; VACV Venus inh: -9%; AmpC no deterg: 28µM*

What do the screens show for `CCOC(=O)C(C)/C(C)=N/NC(N)=S` (stereo unspecified)?
VACV mCherry inh: 22µM*; AmpC detergent: -9%; VACV Venus inh: inconclusive; AmpC no deterg: -33%

Results for O=C(O)c1ccc(CNc2ncnc3nc[nH]c23)cc1 ?
VACV mCherry inh: inactive; VACV Venus inh: -15%

Results for Cn1c(SCC(=O)N2c3ccccc3Sc3ccccc32)nc2ccccc21 ?
VACV mCherry inh: -21%; AmpC detergent: inconclusive; VACV Venus inh: -11%; AmpC no deterg: -8%

What do the screens show for `Cc1nc(NC(=O)c2ccccc2)sc1-c1csc(Nc2cccc(Cl)c2)n1`?
AmpC detergent: -12%; AmpC no deterg: 14µM*

What do the screens show for `O=C(CN(CCc1c[nH]c2ccccc12)S(=O)(=O)c1ccccc1)N1CCCCCC1`?
VACV mCherry inh: -23%; VACV Venus inh: inconclusive

How did COc1ccc(C(=O)NC(=S)Nc2cccc(S(=O)(=O)N3CCOCC3)c2)cc1 do in these assays?
VACV mCherry inh: -29%; AmpC detergent: 1%; VACV Venus inh: inconclusive; AmpC no deterg: -17%

How did O=C(NNC(=O)c1cc(-c2ccncc2)nc2ccccc12)c1ccccc1O do in these assays?
VACV mCherry inh: 13µM*; AmpC detergent: -18%; VACV Venus inh: inconclusive; AmpC no deterg: -42%

What do the screens show for `CCOC(=O)CC(=O)CSc1ccc2nnc(-c3ccccc3)n2n1`?
AmpC detergent: 2%; AmpC no deterg: 0.16µM*

What do the screens show for `CC(=O)NS(=O)(=O)c1ccc(NC(=O)/C=C/c2cn(-c3ccccc3)nc2-c2ccccc2)cc1`?
VACV mCherry inh: inactive; AmpC detergent: -9%; VACV Venus inh: 3%; AmpC no deterg: -54%

How did CC(O)(COc1ccccc1)c1ccc2c(c1)CN(Cc1cccn1-c1ccccn1)CCO2 (stereo unspecified) do in these assays?
VACV mCherry inh: -13%; VACV Venus inh: -1%

Results for Cc1ccc(/C=C(\C#N)c2nn(-c3ccccc3)c(N)c2C#N)cc1 ?
VACV mCherry inh: 10µM*; AmpC detergent: 2%; VACV Venus inh: inconclusive; AmpC no deterg: -6%

What do the screens show for `O=C(NC(NC(=S)Nc1ccccc1Cl)C(Cl)(Cl)Cl)c1cccc(Cl)c1` (stereo unspecified)?
VACV mCherry inh: 13µM*; AmpC detergent: -10%; VACV Venus inh: inconclusive; AmpC no deterg: -25%

What do the screens show for `C#CCOCCOCCOCCNc1nc(N2CCN(C(=O)CCCCCCCCCCNC(=O)[C@H](CCCCN)n3cc(CCO)nn3)CC2)nc(N2CCN(C(=O)CCCCCCCCCCNC(=O)[C@H](CCCCN)n3cc(C[C@@H](C)CC)nn3)CC2)n1`?
VACV mCherry inh: -27%; AmpC detergent: 6%; VACV Venus inh: 10µM*; AmpC no deterg: 286%

What do the screens show for `O=C(NCCc1ccccc1)[C@@H]1CC=C[C@@H]2CCN(C3CC3)C(=O)[C@@H]21`?
VACV mCherry inh: -14%; VACV Venus inh: -27%

What do the screens show for `Oc1c(Cl)cc(CN2CCOCC2)c2cccnc12`?
AmpC detergent: -4%; AmpC no deterg: -9%

Results for CCOc1ccc(S(=O)(=O)N(CC(=O)N/N=C/c2ccc(-c3ccc([N+](=O)[O-])cc3)o2)c2ccccc2)cc1 ?
AmpC detergent: -5%; VACV Venus inh: inconclusive; AmpC no deterg: 13µM*

Results for O=C(CCN1C(=O)/C(=C/c2cccs2)SC1=S)Nc1ccccn1 ?
AmpC detergent: -2%; AmpC no deterg: -36%

Results for CCN1CCN(Cc2ccc(NC(=O)c3ccc(C)c(NC(=O)c4cc(-c5ccc(Br)cc5)n[nH]4)c3)cc2C(F)(F)F)CC1 ?
VACV mCherry inh: -26%; AmpC detergent: 4%; VACV Venus inh: 10µM*; AmpC no deterg: 3%

Results for Oc1ccc(CN2CCN(Cc3ccccc3)CC2)c2cccnc12 ?
AmpC detergent: -5%; AmpC no deterg: -16%

How did O=C(CCl)Nc1c[nH]c(=O)[nH]c1=O do in these assays?
VACV mCherry inh: 7.1µM*; AmpC detergent: inconclusive; VACV Venus inh: 7.9µM*; AmpC no deterg: -13%

What do the screens show for `NC1=C(Br)C(=O)c2ncccc2C1=O`?
VACV mCherry inh: inconclusive; VACV Venus inh: 2.5µM*

What do the screens show for `Cc1ccc(C)c(N2CCN(CCCNC(=O)Cn3cc4c(n3)CCC(C)C4)CC2)c1` (stereo unspecified)?
VACV mCherry inh: -22%; AmpC detergent: inconclusive; VACV Venus inh: -18%; AmpC no deterg: 35µM*

How did CN(C)S(=O)(=O)c1ccc(N2CCN(S(=O)(=O)c3ccc(F)cc3)CC2)c(Cl)c1 do in these assays?
VACV mCherry inh: 10µM*; AmpC detergent: -7%; VACV Venus inh: 10µM*; AmpC no deterg: 2%

What do the screens show for `CCC(C)n1c(=O)c(C(=O)Nc2ccccc2S(N)(=O)=O)c(O)c2ccccc21` (stereo unspecified)?
VACV mCherry inh: 13µM*; AmpC detergent: -11%; VACV Venus inh: inconclusive; AmpC no deterg: -54%

What do the screens show for `Cc1cc(C)nc(/N=C2\NC(=O)CC(C(=O)O)N2c2ccc(Cl)cc2)n1` (stereo unspecified)?
VACV mCherry inh: inactive; AmpC detergent: inconclusive; VACV Venus inh: 2%; AmpC no deterg: 8.9µM*

What do the screens show for `COc1ccc(Br)cc1CNc1ccc(O)cc1`?
VACV mCherry inh: -8%; AmpC detergent: inconclusive; VACV Venus inh: 0%; AmpC no deterg: 28µM*

What do the screens show for `COc1ccc(-c2cc(C(=O)N/N=C/c3ccc4c(c3)OCO4)c3ccccc3n2)c(OC)c1`?
VACV mCherry inh: inconclusive; AmpC detergent: inconclusive; VACV Venus inh: 6%; AmpC no deterg: 14%

Results for O=C(C#Cc1cccc([N+](=O)[O-])c1)c1ccccc1 ?
AmpC detergent: 1%; AmpC no deterg: -28%

What do the screens show for `C1=Cc2ccccc2/C1=C\c1cc2c3c(c1)CCCN3CCC2`?
VACV mCherry inh: 26%; VACV Venus inh: 10%

What do the screens show for `O=C(CCN1Cc2ccccc2OC(c2ccccc2F)C1)N1CCC(N2CCCC(O)C2)CC1` (stereo unspecified)?
VACV mCherry inh: -9%; VACV Venus inh: -11%

What do the screens show for `Cc1nn(C)cc1CN1CCOc2ccc(CN3CCC(Oc4cccnc4)CC3)cc2C1`?
VACV mCherry inh: -14%; VACV Venus inh: -9%

Results for COc1cc(OC)nc(-n2ncc(Br)c(Br)c2=O)n1 ?
VACV mCherry inh: inconclusive; AmpC detergent: -5%; VACV Venus inh: 11µM*; AmpC no deterg: -22%

What do the screens show for `O=C(COc1ccccc1C(=O)Nc1ccccc1)Nc1ccc(Br)cc1`?
VACV mCherry inh: -23%; VACV Venus inh: -24%

What do the screens show for `COc1ccc(/C=N/NC(=O)c2ccc(Cn3cc([N+](=O)[O-])cn3)o2)cc1O`?
AmpC detergent: inconclusive; VACV Venus inh: 0%; AmpC no deterg: -14%
